Laboratory results reported in paper PMC12820563, “FoxP3 forms a head-to-head dimer in vivo and stabilizes its multimerization on adjacent microsatellites”.
The full ranking holds about 16,000 sequences; the median of “rpm ratio (pull-down/input)” is about 0.94, and the highest 2% start at about 1.7. For the sample, the highest values were picked, then their nearest neighbours and some sequences at random.

biological target: T1, MBP-FoxP1dN (Mus musculus, UniProt P58462 326-579); test: PD-seq (MBP pull-down with sequencing); 20 mM Tris-HCl pH 7.5, 100 mM NaCl, 1.5 mM MgCl2, 0.4 uM protein, 0.1 uM dsDNA library, 30 min, room temperature, amylose pull-down; high values mean tight binding; conditions: protein: recombinant; tags: His6-MBP; chain copies: 2; dsDNA, one strand shown
T1 sequence: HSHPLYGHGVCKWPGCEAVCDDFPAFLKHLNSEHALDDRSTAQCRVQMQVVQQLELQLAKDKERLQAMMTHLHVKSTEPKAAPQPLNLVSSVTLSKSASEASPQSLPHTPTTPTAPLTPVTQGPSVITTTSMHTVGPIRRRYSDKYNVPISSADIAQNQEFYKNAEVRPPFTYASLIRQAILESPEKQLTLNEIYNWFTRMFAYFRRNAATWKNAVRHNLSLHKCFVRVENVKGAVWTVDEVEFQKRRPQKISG
Summary of the method: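 Protein and DNA were mixed at 0.4 µM and 0.1 µM and held for 30 min at room temperature in Tris pH 7.5 buffer with NaCl and MgCl2; the protein was a His6-MBP-tagged, N-terminally truncated mouse FoxP3 or FoxP1 fragment from E. coli, and the DNA a Klenow-filled double-stranded degenerate library. Amylose resin captured the complexes, which were washed three times. Binding is read as reads-per-million enrichment of pull-down versus input after Illumina sequencing, with replicates pooled.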

| Sequence | binding signal |
| --- | --- |
| GATGATTGTTCTCCCAGCTGATGAATTTGTAGTATCGAGTAAACAAATTTTCCTAATCTTTCTGTTCAAGCGCCATCTAC | 1.47 RPM ratio (pull-down/input) |
| GATGATTGTTCTCCCAGCTGATGAATTCGGACTATCGAGTAAACAAATTTTCCTAATCTTTCTGTTCAAGCGCCATCTAC | 0.87 RPM ratio (pull-down/input) |
| GATGATTGTTCTCCCAGCTGATGAATTCTGCCCGTCGAGTAAACAAATTTTCCTAATCTTTCTGTTCAAGCGCCATCTAC | 0.815 RPM ratio (pull-down/input) |
| GATGATTGTTCTCCCAGCTGATGAATTATGTATCTCGAGTAAACAAATTTTCCTAATCTTTCTGTTCAAGCGCCATCTAC | 1.45 RPM ratio (pull-down/input) |
| GATGATTGTTCTCCCAGCTGATGAATTGCAGCAATCGAGTAAACAAATTTTCCTAATCTTTCTGTTCAAGCGCCATCTAC | 1.33 RPM ratio (pull-down/input) |
| GATGATTGTTCTCCCAGCTGATGAATTCCAGGGTTCGAGTAAACAAATTTTCCTAATCTTTCTGTTCAAGCGCCATCTAC | 0.729 RPM ratio (pull-down/input) |
| GATGATTGTTCTCCCAGCTGATGAATTTTATACGTCGAGTAAACAAATTTTCCTAATCTTTCTGTTCAAGCGCCATCTAC | 0.957 RPM ratio (pull-down/input) |
| GATGATTGTTCTCCCAGCTGATGAATTGTTGTAATCGAGTAAACAAATTTTCCTAATCTTTCTGTTCAAGCGCCATCTAC | 1.96 RPM ratio (pull-down/input) |
| GATGATTGTTCTCCCAGCTGATGAATTCTAAACATCGAGTAAACAAATTTTCCTAATCTTTCTGTTCAAGCGCCATCTAC | 2.07 RPM ratio (pull-down/input) |
| GATGATTGTTCTCCCAGCTGATGAATTATTATCATCGAGTAAACAAATTTTCCTAATCTTTCTGTTCAAGCGCCATCTAC | 1.38 RPM ratio (pull-down/input) |
| GATGATTGTTCTCCCAGCTGATGAATTTGATAGCTCGAGTAAACAAATTTTCCTAATCTTTCTGTTCAAGCGCCATCTAC | 0.868 RPM ratio (pull-down/input) |
| GATGATTGTTCTCCCAGCTGATGAATTAAAGAGTTCGAGTAAACAAATTTTCCTAATCTTTCTGTTCAAGCGCCATCTAC | 0.941 RPM ratio (pull-down/input) |
| GATGATTGTTCTCCCAGCTGATGAATTGTCATCATCGAGTAAACAAATTTTCCTAATCTTTCTGTTCAAGCGCCATCTAC | 1.34 RPM ratio (pull-down/input) |
| GATGATTGTTCTCCCAGCTGATGAATTGACCGCGTCGAGTAAACAAATTTTCCTAATCTTTCTGTTCAAGCGCCATCTAC | 0.965 RPM ratio (pull-down/input) |
| GATGATTGTTCTCCCAGCTGATGAATTGCGCCATTCGAGTAAACAAATTTTCCTAATCTTTCTGTTCAAGCGCCATCTAC | 1.14 RPM ratio (pull-down/input) |
| GATGATTGTTCTCCCAGCTGATGAATTCCCGATGTCGAGTAAACAAATTTTCCTAATCTTTCTGTTCAAGCGCCATCTAC | 0.877 RPM ratio (pull-down/input) |
| GATGATTGTTCTCCCAGCTGATGAATTACCGGGCTCGAGTAAACAAATTTTCCTAATCTTTCTGTTCAAGCGCCATCTAC | 0.841 RPM ratio (pull-down/input) |
| GATGATTGTTCTCCCAGCTGATGAATTCATCGTGTCGAGTAAACAAATTTTCCTAATCTTTCTGTTCAAGCGCCATCTAC | 0.891 RPM ratio (pull-down/input) |
| GATGATTGTTCTCCCAGCTGATGAATTACCGTGCTCGAGTAAACAAATTTTCCTAATCTTTCTGTTCAAGCGCCATCTAC | 0.964 RPM ratio (pull-down/input) |
| GATGATTGTTCTCCCAGCTGATGAATTTATTCTTTCGAGTAAACAAATTTTCCTAATCTTTCTGTTCAAGCGCCATCTAC | 1.34 RPM ratio (pull-down/input) |
| GATGATTGTTCTCCCAGCTGATGAATTCTTCTGATCGAGTAAACAAATTTTCCTAATCTTTCTGTTCAAGCGCCATCTAC | 0.96 RPM ratio (pull-down/input) |
| GATGATTGTTCTCCCAGCTGATGAATTTTTGTTATCGAGTAAACAAATTTTCCTAATCTTTCTGTTCAAGCGCCATCTAC | 2.35 RPM ratio (pull-down/input) |
| GATGATTGTTCTCCCAGCTGATGAATTCTGTTAGTCGAGTAAACAAATTTTCCTAATCTTTCTGTTCAAGCGCCATCTAC | 1.29 RPM ratio (pull-down/input) |
| GATGATTGTTCTCCCAGCTGATGAATTGCTTAGGTCGAGTAAACAAATTTTCCTAATCTTTCTGTTCAAGCGCCATCTAC | 1.02 RPM ratio (pull-down/input) |
| GATGATTGTTCTCCCAGCTGATGAATTTATTTATTCGAGTAAACAAATTTTCCTAATCTTTCTGTTCAAGCGCCATCTAC | 2.17 RPM ratio (pull-down/input) |
